PMP22 txn prim: modulators of PMP22 gene transcription in S16 Schwann cells | S16 Pmp22-F2sN Schwann cells, FLuc/NLuc coincidence luminescence, 24 h | Potency, µM (doses to about 57.5 µM), for the others: top-dose activity change, negative = inhibition, actives largely listed as inhibitors | 43,000 tested, 2% active; active means clear falling dose curves in both reporters; inconclusive means both reporters move, but less clearly or upward; inactive means either reporter flat; the % is the NLuc reporter signal; further: potency means the concentration at half of the fitted maximal effect; on the % scale 0 is the no-effect control and ±100 the full control effect
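Reporter cells (S16 Pmp22-F2sN, 500–1,000 per well) exposed to compounds for 24 h, 37C, 5% CO2; lysis with FLuc read after 10 min, then Stop&Glo and NLuc read after 10 min.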
mTORC1 inh: reduces mTORC1 signaling in Tsc2 and p53 null MEF cells; 44,000 tested, 0.78% active; Potency, µM (highest dose often 38.3 µM), without a hit: at the top dose activity change, negative = inhibition, actives largely listed as inhibitors; Tsc2-/- p53-/- MEF, phospho-rpS6 immunofluorescence/PI, 24 h;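 further: potency means the concentration at half of the fitted maximal effect; plate controls were DMSO for no effect and rapamycin for full effect; nearly all actives have a fitted effect of over 50% in size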
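Read-out: phospho-S6 Alexa-488 intensity over PI intensity per well, scored as % active cells using thresholds from rapamycin (7.5 nM) and DMSO controls. Tsc2-/-, p53-/- MEFs exposed to compound for 24 h; PI cell count recorded as viability.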
GALC G270D up: enhancers of human galactocerebrosidase G270D mutant activity in cells | 45,000 tested, 0.1% active | Potency, µM (titrated, usually from 57.5 µM), actives largely listed as activators | 145M-Twi-hGALC-G270D cells (Twitcher mouse brain line with human GALC G270D), HMU-beta-Gal fluorescence, 48 h | P54803; further: potency means the concentration at half of the fitted maximal effect; 0% is about no effect; nearly all actives have a fitted effect of over 65% in size
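Fluorogenic HMU-b-Gal hydrolysis (0.1 mM final, pH 5.2 citrate-phosphate with 1 mg/mL sodium taurocholate; carbonate stop buffer) measures mutant GALC activity after compound treatment of live 145M-Twi Twitcher brain cells stably carrying human GALC-G270D, with wild-type GALC line alongside; activation sought.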
OvCa metastasis: blocks SKOV3ip1 adhesion and invasion in omental model. SKOV3ip1-GFP adhesion/invasion on 3D omental model, fluorescence. Potency, µM (top dose mostly 45.8 µM), for inactives: at the top dose activity change, negative = inhibition, hits mostly inhibitors. 46,000 tested, 0.1% active. AID 1963576;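 further: potency means the concentration at half of the fitted maximal effect; plate controls were DMSO wells for no effect and tomatine positive control wells for full effect; nearly all actives have a fitted effect of over 65% in size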
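Adhesion/invasion was scored as fixed GFP-labeled SKOV3ip1 cell counts (488/509 nm), normalized to DMSO and tomatine controls. Cancer cells in serum-free medium, with four compound doses (0.36-46 umol/L), sat 2 hr at RT then 16 hr at 37 C on a 48 hr fibroblast/mesothelial/ECM culture.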
S16 viability: S16 Schwann cell cytotoxicity | S16 Pmp22-F2sN Schwann cells (luciferase reporters placed in the Pmp22 gene) viability, CellTiter-Glo, 24 h | Potency, µM (doses to about 57.5 µM), for the others: at the highest dose activity change, negative = cytotoxicity, actives largely listed as cytotoxic | 43,000 tested, 0.48% active | AID 1508642; further: potency means the concentration at half of the fitted maximal effect; on the % scale 0 is the no-effect control and ±100 the full control effect; nearly all actives have a fitted effect of over 65% in size
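S16 Schwann cells carrying the Pmp22-F2sN reporter, seeded in 1536-well format, were exposed to library compounds for 24 h at 37C. Viability was read as CellTiter-Glo luminescence after 15 min at room temperature.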
NLuc sat counter: counter-screen for PMP22 expression modulators: NanoLuc inhibition, saturating substrate | AID 1508638 | Potency, µM (titrated, usually from 57.5 µM), without a hit: top-dose activity change, negative = inhibition, most hits filed as inhibitors | Secreted NLuc enzyme (filtered S16 cell medium), Nano-Glo luminescence | shares compounds with PMP22 txn prim | 690 tested, 4% active; further: potency means the concentration at half of the fitted maximal effect; on the % scale 0 is the no-effect control and ±100 the full control effect
NLuc Km ctr: NanoLuc inhibition at Km substrate, PMP22 artifact check | shares compounds with PMP22 txn prim | secreted NLuc enzyme, coelenterazine luminescence, Km conditions | Potency, µM (top dose mostly 57.5 µM), for inactives: at the top dose activity change, negative = inhibition, hits mostly inhibitors | 690 tested, 5% active; further: potency means the concentration at half of the fitted maximal effect; on the % scale 0 is the no-effect control and ±100 the full control effect
FLuc ctr PMP22: inhibits firefly luciferase, PMP22 counter-screen; Potency, µM (top dose mostly 57.5 µM), for inactives: at the top dose activity, negative = inhibition, actives largely listed as inhibitors; 690 tested, under 10 active; shares compounds with PMP22 txn prim; purified P. pyralis FLuc, luminescence, 10 min; further: % of control where 0% means no effect
Target sequence (P08659 whole entry, looked up): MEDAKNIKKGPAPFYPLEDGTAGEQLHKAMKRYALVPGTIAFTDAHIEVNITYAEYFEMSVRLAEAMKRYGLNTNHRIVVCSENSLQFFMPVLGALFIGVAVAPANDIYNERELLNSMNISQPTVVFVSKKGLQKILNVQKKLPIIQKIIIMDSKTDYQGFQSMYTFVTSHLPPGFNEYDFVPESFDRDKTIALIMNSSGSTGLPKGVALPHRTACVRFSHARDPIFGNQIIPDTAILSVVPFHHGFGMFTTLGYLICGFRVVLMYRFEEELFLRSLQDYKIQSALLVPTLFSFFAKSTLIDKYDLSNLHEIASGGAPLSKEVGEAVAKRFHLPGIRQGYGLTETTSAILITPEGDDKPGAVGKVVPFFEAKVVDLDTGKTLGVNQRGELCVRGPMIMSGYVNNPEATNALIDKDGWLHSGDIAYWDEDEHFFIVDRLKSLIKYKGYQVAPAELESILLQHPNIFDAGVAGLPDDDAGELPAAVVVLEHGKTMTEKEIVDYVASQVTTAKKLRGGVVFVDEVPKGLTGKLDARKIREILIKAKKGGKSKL
S16 viab conf: S16 Schwann cell cytotoxicity, confirmatory; Potency, µM (series often up to 57.5 µM), inactives show at the highest dose activity change, negative = viability loss, actives largely listed as cytotoxic; S16 Schwann cells viability, CellTiter-Glo ATP luminescence, 24 h; 690 tested, 7% active; shares compounds with PMP22 txn prim; further: potency means the concentration at half of the fitted maximal effect; on the % scale 0 is the no-effect control and ±100 the full control effect
PMP22 txn conf: confirmation of modulators of PMP22 gene transcription in S16 cells. S16 Schwann cells Pmp22-F2sN, dual luciferase, 24 h. AID 1508646. shares compounds with PMP22 txn prim. 690 tested, 22% active. Potency, µM (highest dose often 57.5 µM), for the others: top-dose activity change, negative = inhibition, most hits filed as inhibitors; active means clear falling dose curves in both reporters; inconclusive means both reporters move, but less clearly or upward; inactive means either reporter flat; the % is the FLuc reporter signal; further: potency means the concentration at half of the fitted maximal effect
PMP22 prot conf: confirmation of modulators of rat PMP22 protein expression; shares compounds with PMP22 txn prim; S16 Schwann cells Pmp22-HiBiT, luminescence, 48 h; Potency, µM (titrated, usually from 27.9 µM), inactives show top-dose activity change, negative = inhibition, actives largely listed as inhibitors; 95 tested, under 10 active
Target sequence (P25094 whole entry, looked up): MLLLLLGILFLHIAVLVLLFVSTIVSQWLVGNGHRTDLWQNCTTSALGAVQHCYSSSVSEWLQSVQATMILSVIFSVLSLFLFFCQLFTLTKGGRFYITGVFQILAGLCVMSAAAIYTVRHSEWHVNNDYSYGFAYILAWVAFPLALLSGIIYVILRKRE
* = called active by the depositor; i = inactive; ? = inconclusive; . = no result given. Rows were chosen to be rich in hits. Some 2.6% of all compounds tested hit in one or more screens of this group. Unless noted, the call rests on the fitted dose curve; in most records, active means well fitted curve in the direction sought with a large enough effect; inconclusive means small, poorly fitted or top-dose-only effect, or another doubt; inactive means no such curve, though single readings can be large; an effect the other way counts as inactive or inconclusive.

SMILES	PMP22 txn prim	mTORC1 inh	GALC G270D up	OvCa metastasis	S16 viability	NLuc sat counter	NLuc Km ctr	FLuc ctr PMP22	S16 viab conf	PMP22 txn conf	others
COc1cc(C(=O)Nc2c(C(=O)Nc3ccccc3F)oc3ccccc23)cc(OC)c1OC	17µM*	-8%	i	i	1%	-3%	-4%	?	-2%	?
COc1cc2c(cc1OC)C(COc1ccc3c(C)cc(=O)oc3c1)N(C(=O)c1ccc(Cl)cc1)CC2 (centres undefined)	-22%	-20%	i	17%	?	.	.	.	.	.
O=C(C=CC#Cc1cccc(NS(=O)(=O)c2ccccc2)c1)NO	.	.	.	-10%	.	.	.	.	.	.
Cc1ccc(NS(=O)(=O)c2ccc3[nH]c4c(c3c2)CCCC4)cc1N(C)C	17µM*	-17%	i	-20%	?	2%	-20%	1%	7%	?
COCCOc1nc(-c2ccc(Cl)c(Cl)c2)n(-c2ccc(NC(=O)CCl)cc2)n1	.	.	.	20%	.	.	.	.	.	.
O=C(c1ccc(CS(=O)c2ccccc2Cl)o1)N1CCN(c2cccc(Cl)c2)CC1 (centres undefined)	?	?	i	i	-9%	.	.	.	.	.
CC(C)c1ccc(C(=O)CC2(O)C(=O)N(CCc3ccccc3)c3ccc(Cl)cc32)cc1 (centres undefined)	?	-26%	i	-16%	24%	.	.	.	.	.
CN1CCN(c2ncc(-c3cc(Cl)cc(Cl)c3Cl)c(N)n2)CC1	.	.	.	3%	.	.	.	.	.	.
Cc1ccc(O)c(-c2n[nH]c3c2C(c2ccc(F)cc2)N(Cc2ccco2)C3=O)c1 (centres undefined)	20µM*	5%	i	?	-17%	-15%	?	-3%	13%	-26%
CCOCCc1nn2c(=O)cc(COC(=O)c3ccccc3NC(=O)CC(C)C)nc2s1	?	6%	i	12%	-2%	.	.	.	.	.
Cc1ccc(/C=C/c2onc(C)c2S(=O)(=O)N2CCC(C(=O)Nc3cccc(C#N)c3)CC2)cc1	12µM*	-16%	i	i	18%	-2%	7%	7%	14%	-16%
Cc1ccc(Nc2cc(C(=O)NC3CCCC3)c3ccccc3n2)cc1C	2.8µM*	-13%	i	-11%	-8%	2%	1%	?	9%	-11%
CCN1CCOC(=O)C1CC(=O)Nc1cc(Cl)ccc1OC (centres undefined)	19µM*	?	i	i	?	-8%	0%	4%	7%	?
Cc1ccc(CSc2ncc(Cl)c(C(=O)NCc3ccccc3)n2)cc1	?	-4%	i	i	10%	.	.	.	.	.
CC(C)c1nn(-c2c(Cl)cccc2Cl)c2nc(Cc3ccc(OCCO)cc3)[nH]c(=O)c12	.	.	.	20%	.	.	.	.	.	.
COc1ccc(C)cc1Nc1c2c(nc3ccccc13)CCC2	11µM*	?	i	0%	-15%	?	-19%	2%	-7%	?
C[N+]1(C)[C@@H]2C[C@@H](OC(=O)C(O)(c3cccs3)c3cccs3)C[C@H]1[C@@H]1O[C@@H]12	.	.	.	6%	.	.	.	.	.	.
CCSc1ncc(Cl)c(C(=O)N2CCN(c3ccc(OC)cc3)CC2)n1	2%	6%	i	2%	?	.	.	.	.	.
O=C(O)C1=NC(C(=O)O)CC(C=CN2c3cc(O)c(OC4OC(CO)C(O)C(O)C4O)cc3CC2C(=O)O)=C1 (centres undefined)	.	.	.	-15%	.	.	.	.	.	.
Cc1ccc(OCC(=O)Nc2ccc3[nH]c(=O)sc3c2)cc1	15µM*	-10%	i	6%	15%	-13%	-14%	-16%	20%	?
C[C@@H](NCc1cc2ccccc2[nH]1)c1cccc2ccccc12	.	.	.	-24%	.	.	.	.	.	.
Cc1ccc(Cn2c(=O)n(CC3CCC(C(=O)N4CCOCC4)CC3)c(=O)c3sccc32)cc1 (centres undefined)	9%	3%	i	-9%	4%	.	.	.	.	.
Cc1cccc(Nc2c3c(nc4nncn24)CCC3)c1C	?	2%	i	-21%	-2%	?	9%	-6%	3%	?	PMP22 prot conf=2%
CCOCCCn1c(=N)c(C(=O)NC(C)c2ccccc2)cc2c(=O)n3cc(C)ccc3nc21 (centres undefined)	-23%	14%	i	-1%	5%	.	.	.	.	.
COC(=O)c1ccccc1NC(=O)CSc1c2c(nc3ccc(Cl)cc13)CCCC2	18µM*	0%	i	5%	17%	-15%	4%	6%	?	?
c1cc(N[C@@H]2CCNC2)nc(-c2cnc3ccc(-c4cn[nH]c4)cn23)c1	.	.	.	3%	.	.	.	.	.	.
CCOC(=O)c1ccc(NC(=O)Cc2ccc(-n3c(CC)nc4cccnc43)cc2)cc1	?	-10%	i	-4%	17%	-16%	?	-14%	?	13%
COc1ccc(S(=O)Cc2ccc(C(=O)N3CCN(c4cccc(C)c4C)CC3)o2)cc1 (centres undefined)	?	-28%	i	-5%	?	.	.	.	.	.
Nc1nc(NCCNc2ncc(-n3ccnc3)c(-c3ccc(Cl)cc3Cl)n2)ccc1[N+](=O)[O-]	.	.	.	-7%	.	.	.	.	.	.
